High-throughput results from PubChem BioAssay.
eIF4E-4G inh: inhibitors of eIF4E and eIF4G interaction in translation initiation | 220,000 compounds, 0.37% hits | TR-FRET eIF4E-eIF4GI(517-606) binding, 2 h | inhibition, % at 21.7 µM | P63073+Q04637 | AID 782;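 active = inhibition above about 30%, limit read from the data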
Target sequence (P63073 whole entry, looked up): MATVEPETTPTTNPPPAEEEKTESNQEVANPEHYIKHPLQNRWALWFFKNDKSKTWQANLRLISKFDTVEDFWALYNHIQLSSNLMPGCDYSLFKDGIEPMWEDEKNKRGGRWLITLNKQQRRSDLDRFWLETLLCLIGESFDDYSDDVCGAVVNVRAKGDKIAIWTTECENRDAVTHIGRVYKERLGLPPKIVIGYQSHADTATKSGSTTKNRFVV
Target sequence (Q04637 whole entry, looked up): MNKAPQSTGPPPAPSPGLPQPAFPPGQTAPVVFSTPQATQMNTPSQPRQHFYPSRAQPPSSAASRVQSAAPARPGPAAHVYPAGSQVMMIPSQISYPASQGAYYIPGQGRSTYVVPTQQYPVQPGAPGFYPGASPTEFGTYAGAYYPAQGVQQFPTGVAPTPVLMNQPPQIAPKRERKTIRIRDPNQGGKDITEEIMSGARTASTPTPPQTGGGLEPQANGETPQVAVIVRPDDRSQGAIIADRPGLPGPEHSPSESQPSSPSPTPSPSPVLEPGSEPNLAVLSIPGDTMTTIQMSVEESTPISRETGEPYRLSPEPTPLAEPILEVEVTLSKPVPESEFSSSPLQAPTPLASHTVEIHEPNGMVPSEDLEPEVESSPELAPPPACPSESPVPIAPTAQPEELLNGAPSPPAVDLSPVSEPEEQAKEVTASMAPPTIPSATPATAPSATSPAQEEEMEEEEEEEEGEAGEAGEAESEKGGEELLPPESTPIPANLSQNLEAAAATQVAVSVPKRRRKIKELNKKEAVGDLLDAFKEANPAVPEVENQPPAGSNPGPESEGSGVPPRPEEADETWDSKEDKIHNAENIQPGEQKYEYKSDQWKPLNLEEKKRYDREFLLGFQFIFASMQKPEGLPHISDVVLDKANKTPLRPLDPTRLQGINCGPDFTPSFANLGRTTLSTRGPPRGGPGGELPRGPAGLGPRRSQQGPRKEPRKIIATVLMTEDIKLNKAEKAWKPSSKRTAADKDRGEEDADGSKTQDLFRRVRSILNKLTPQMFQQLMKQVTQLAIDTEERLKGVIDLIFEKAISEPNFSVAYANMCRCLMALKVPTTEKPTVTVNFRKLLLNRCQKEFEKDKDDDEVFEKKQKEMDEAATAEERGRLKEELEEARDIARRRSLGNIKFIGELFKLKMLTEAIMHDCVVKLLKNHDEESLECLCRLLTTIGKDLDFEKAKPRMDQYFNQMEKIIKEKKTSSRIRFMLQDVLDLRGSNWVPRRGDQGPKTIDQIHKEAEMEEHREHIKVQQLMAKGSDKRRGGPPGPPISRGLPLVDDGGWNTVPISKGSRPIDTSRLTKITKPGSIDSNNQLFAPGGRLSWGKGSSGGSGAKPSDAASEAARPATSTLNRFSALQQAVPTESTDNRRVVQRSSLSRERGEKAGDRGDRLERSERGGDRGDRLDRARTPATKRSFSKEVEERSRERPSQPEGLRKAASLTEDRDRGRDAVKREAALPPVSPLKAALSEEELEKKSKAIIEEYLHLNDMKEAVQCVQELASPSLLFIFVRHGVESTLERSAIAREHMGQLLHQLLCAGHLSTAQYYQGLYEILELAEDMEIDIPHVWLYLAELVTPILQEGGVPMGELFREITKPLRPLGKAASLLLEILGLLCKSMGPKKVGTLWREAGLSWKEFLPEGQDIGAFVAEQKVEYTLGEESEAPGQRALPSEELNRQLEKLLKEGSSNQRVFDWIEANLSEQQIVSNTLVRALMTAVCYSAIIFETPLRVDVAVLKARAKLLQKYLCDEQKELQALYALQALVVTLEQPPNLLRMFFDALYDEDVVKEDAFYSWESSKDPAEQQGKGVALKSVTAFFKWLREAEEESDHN
eIF4H FP inh: inhibitors of RNA binding by human eIF4H; inhibition, % at 35 µM; Q15056; 290,000 compounds, 0.94% hits; eIF4H fluorescence polarization binding assay;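 also: calls also rest on retests at 20 µM and on dose response follow-up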
PABP polyA inh: PABP-poly(A) binding inhibition; 290,000 compounds, 1% hits; inhibition, % at 35 µM; PABP-poly(A) RNA binding, fluorescence polarization;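 also: calls also rest on retests at 20 µM and on dose response follow-up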
PERK inh: human PERK inhibition, primary cell-based screen; Q9NZJ5; CHO PERK-DD fusion, SEAP luminescence translation reporter; inhibition, % at 5.6 µM; 220,000 compounds, 0.17% hits; AID 1416;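 active = inhibition above the mean inhibition of all tested compounds plus 3 SD, set separately per screening campaign, cut at about 2.9% in these data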;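 also: PERK kinase domain activated by AP20187 dimerizer at 100 nM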
PfM18AAP inh-1: PfM18AAP enzyme inhibition | 290,000 compounds, 1.2% hits | recombinant PfM18AAP, H-Glu-NHMec fluorogenic cleavage | inhibition, % at 7.35 µM;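 active = inhibition above the campaign mean inhibition over all tested compounds plus 3 SD, cut at about 28% in these data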
MLLE-PAM2 inh: inhibitors of microRNA-mediated deadenylation, human PABP1 MLLE binding; GST-MLLE / FITC-PAM2 fluorescence polarization; inhibition, % at 20 µM; 360,000 compounds, 0.36% hits; AID 588489; in the data active = inhibition above about 35%, passing the limit was not always enough
PfM18AAP inh-2: confirmation of Plasmodium falciparum M18 aspartyl aminopeptidase inhibitors | shares compounds with PfM18AAP inh-1 | recombinant PfM18AAP, H-Glu-NHMec fluorogenic cleavage | inhibition, % at 7.35 µM | 2,400 compounds, 28% hits | AID 2170;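 active = mean inhibition over replicate wells above the hit cutoff set for the earlier primary screen, cut at about 29% in these data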
CTSL1 counter: counter-screen for PFM18AAP inhibitors: confirmation of human cathepsin L inhibitors | shares compounds with PfM18AAP inh-1 | purified cathepsin L1, Z-Leu-Arg-MCA fluorescence | inhibition, % at 5.96 µM | 2,400 tested, under 10 active | AID 2178;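 active = average inhibition across replicates above the hit cutoff set in the earlier primary screen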
Of the large screens only hits and unclear results are named; the others gave an inactive call (follow-up assays come after a bar, where shown). Only some compounds are listed: those with a hit (about 2.4% of all), similar ones and a draw of the others. Unless noted, no rule for the calls is given here.

O=C(O)CCN1C(=O)c2ccc(NC(=O)c3ccco3)cc2C1=O	none
Cc1c(C(=O)NCc2n[nH]c(=S)n2-c2ccc(F)cc2)cccc1[N+](=O)[O-]	PfM18AAP inh-1 33 | PfM18AAP inh-2 inactive | CTSL1 counter inactive
O=C(O)c1cccc2cccc(-c3c4ccc(=O)c(O)c-4oc4c(O)c(O)ccc34)c12	none (no result: eIF4E-4G inh, eIF4H FP inh, PABP polyA inh, PERK inh, PfM18AAP inh-1)
CCOC1=C2CN(S(=O)(=O)c3ccc(C)cc3)[C@H](c3cccc(Cl)c3)C[C@H]2[C@H]2C(=O)N(c3ccccc3)C(=O)[C@H]2C1	none (no result: eIF4E-4G inh, eIF4H FP inh, PABP polyA inh, PERK inh, PfM18AAP inh-1)
CCCNC(=O)C1(C)CCN(C(=O)c2sccc2C)C1 (centres undefined)	none (no result: eIF4E-4G inh, eIF4H FP inh, PABP polyA inh, PERK inh, PfM18AAP inh-1)
O=C(c1ccco1)[C@@H]1[C@@H]2C(=O)N(c3ccccc3)C(=O)[C@@H]2C2c3ccccc3C=CN21 (some centres undefined)	none (no result: eIF4E-4G inh)
CC(=O)c1c(C)n([O-])c2cc(C)ccc2[n+]1=O	none
COc1cc(NC(=O)c2ccc(CNc3c(N4CCOCC4)c(=O)c3=O)cc2)cc(OC)c1	none
O=C(O)CSc1nc2sc3c(c2c(=O)n1-c1ccccc1)CCC3	none
CCOC(=O)c1c(NC(=O)CSc2ncn[nH]2)sc(C)c1C	PfM18AAP inh-1 48 | PfM18AAP inh-2 inactive | CTSL1 counter inactive
C=CCCC(=O)NC1CCCc2c1cnn2-c1ccccc1F (centres undefined)	none (no result: eIF4E-4G inh, PERK inh)
c1cc2c(cc1NC1CCCCCC1)OCO2	PfM18AAP inh-1 53.1 (no result: eIF4E-4G inh, PERK inh) | PfM18AAP inh-2 inactive | CTSL1 counter inactive
Cc1ccc(S(=O)(=O)N2CCOCC2)cc1NC(=O)CN1CCN(c2ccc(O)cc2)CC1	PfM18AAP inh-1 34 | PfM18AAP inh-2 inactive | CTSL1 counter inactive
N#Cc1c2c(c(NCc3cccnc3)n3c1nc1ccccc13)CCC2	none
O=C1CC(Sc2nnc(-c3ccccc3)o2)C(=O)N1c1ccccc1 (centres undefined)	none
COc1ccccc1CNC(=O)COc1cc(O)c2c(c1)OC(C)(C)CC2=O	none (no result: eIF4E-4G inh, eIF4H FP inh, PABP polyA inh, PERK inh, PfM18AAP inh-1)
CC(=O)C1=C(O)C(=O)N(c2ccc(S(N)(=O)=O)cc2)C1c1cccc([N+](=O)[O-])c1 (centres undefined)	none
Cc1ccc(N2CC(C(=O)OCC(=O)c3ccc([N+](=O)[O-])cc3)CC2=O)cc1 (centres undefined)	PfM18AAP inh-1 38 (no result: eIF4E-4G inh, PERK inh) | PfM18AAP inh-2 inactive | CTSL1 counter inactive
COc1cccc(C(=O)n2cnnc2N)c1OC	PfM18AAP inh-1 56 | PfM18AAP inh-2 51 | CTSL1 counter inactive
CC(=O)Nc1ccc(S(=O)(=O)Nn2cnnc2)cc1	PfM18AAP inh-1 36.7 | PfM18AAP inh-2 36.1 | CTSL1 counter inactive
Cc1ccc(C)c(C(=O)n2cnnc2N)c1	PfM18AAP inh-1 35 | PfM18AAP inh-2 51 | CTSL1 counter inactive
CNc1c(NS(=O)(=O)c2ccc3c(c2)CCCC3)c(=O)oc2ccccc12	none (no result: eIF4E-4G inh, PERK inh)
O=[N+]([O-])c1ccc(N2CCN(c3ccc(O)cc3)CC2)cn1	PfM18AAP inh-1 40.5 (no result: eIF4E-4G inh, PERK inh) | PfM18AAP inh-2 inactive | CTSL1 counter inactive
COCc1cc(C2C(C(=O)c3ccco3)=C(O)C(=O)N2CCOCCO)ccc1O (centres undefined)	PfM18AAP inh-1 43.2 | PfM18AAP inh-2 inactive | CTSL1 counter inactive
O=c1[nH]c(/C=C\c2ccc(O)c(O)c2)nc(O)c1[N+](=O)[O-]	eIF4H FP inh 50.1, PABP polyA inh 41.2, PfM18AAP inh-1 77.9 (no result: eIF4E-4G inh, PERK inh) | PfM18AAP inh-2 75.8 | CTSL1 counter inactive
CCC(=O)N1CCC(C)(C(=O)Nc2ccc3c(c2)OCO3)C1 (centres undefined)	none (no result: eIF4E-4G inh, eIF4H FP inh, PABP polyA inh, PERK inh, PfM18AAP inh-1)
O=c1c2ccccc2n2c(-c3ccc(C(F)(F)F)cc3)nnc2n1Cc1ccccc1	none
NC(=O)/C(=C/c1ccco1)C(N)=S	PfM18AAP inh-1 42 | PfM18AAP inh-2 inactive | CTSL1 counter inactive
CC(C)Nc1nc(NC(C)C)nc(N(C)N)n1	PfM18AAP inh-1 48 | PfM18AAP inh-2 40 | CTSL1 counter inactive
CN1/C(=C/C(=O)c2cccs2)Sc2ccccc21	PfM18AAP inh-1 49.4 | PfM18AAP inh-2 inactive | CTSL1 counter inactive
NC(N)=N/N=C/c1cccc([N+](=O)[O-])c1O	PfM18AAP inh-1 43.3 | PfM18AAP inh-2 inactive | CTSL1 counter inactive
COc1ccc(Cn2nnnc2C(C(C)C)N2CCN(c3ccccc3OC)CC2)cc1 (centres undefined)	none
CC(C)N=c1scc(-c2ccco2)n1/N=C/c1ccc(O)c(O)c1	PfM18AAP inh-1 45 | PfM18AAP inh-2 49 | CTSL1 counter inactive
COC(=O)c1cnc(N)s1	none (no result: eIF4E-4G inh, eIF4H FP inh, PABP polyA inh, PERK inh, PfM18AAP inh-1)
N#CCC(=O)NN=C1CCCCCCCCCCC1	PfM18AAP inh-1 54 | PfM18AAP inh-2 inactive | CTSL1 counter inactive
N#CC1CC(c2ccccc2)Nc2cc(Cl)ccc2N1 (centres undefined)	none
COc1ccccc1CNc1ccc(CNc2ncn[nH]2)cc1	PfM18AAP inh-1 32.6 | PfM18AAP inh-2 inactive | CTSL1 counter inactive
CCc1c(O)c(-c2ccccc2)c(=O)n(-c2ccccn2)c1-c1ccccc1	PfM18AAP inh-1 39 | PfM18AAP inh-2 inactive | CTSL1 counter inactive
O=C(CSc1nc(-c2ccccc2)ns1)NCC1CCCO1 (centres undefined)	PfM18AAP inh-1 34.7 (no result: eIF4E-4G inh, PERK inh) | PfM18AAP inh-2 inactive | CTSL1 counter inactive
Cc1cc(NC(=O)c2ccc(NC(=O)C(C)Oc3ccccc3)cc2)no1 (centres undefined)	none
CCC(C)NC(=O)NC(=O)CSc1nnc(-c2ccccc2F)n1C1CC1 (centres undefined)	none (no result: eIF4E-4G inh, PERK inh)
CC(C)C(c1nnnn1Cc1ccc(F)cc1)N1CCN(c2ccc(O)cc2)CC1 (centres undefined)	PfM18AAP inh-1 32 | PfM18AAP inh-2 inactive | CTSL1 counter inactive
COc1cc(/C=C2/C(=O)N(c3ccc(C(=O)O)cc3)N=C2C)cc(OC)c1O	eIF4H FP inh inconclusive, PABP polyA inh inconclusive, PfM18AAP inh-1 50 (no result: eIF4E-4G inh, PERK inh) | PfM18AAP inh-2 29 | CTSL1 counter inactive
N#Cc1c(/N=C/c2ccco2)sc2c1CCCCC2	PfM18AAP inh-1 35 | PfM18AAP inh-2 inactive | CTSL1 counter inactive
CCc1cccc(NC(=O)Cn2c3[n+](c4ccc(C(F)(F)F)cc42)CCCCC3)c1	none
CC(C)c1ccc(S(=O)(=O)Nc2ccc(O)c(Sc3ncn[nH]3)c2)cc1	PfM18AAP inh-1 58 (no result: eIF4E-4G inh, PERK inh) | PfM18AAP inh-2 31 | CTSL1 counter inactive
COc1ccc(-c2oc3ccccc3c2C(=O)OCc2ccccc2OC)cc1	none (no result: eIF4E-4G inh, PERK inh)
COc1cc(/C=C2\CC/C(=C\c3cc(OC)c(OC)c(OC)c3)C2=O)cc(OC)c1OC	none
COc1ccc(N2C(=O)[C@@H]3[C@H](C2=O)[C@H]2c4ccccc4C=CN2[C@@H]3C(=O)Nc2ccccc2)cc1	eIF4H FP inh inconclusive, PABP polyA inh inconclusive
Cc1cc(C)cc(OCC(=O)Nc2nc(-c3cccnc3)cs2)c1	PfM18AAP inh-1 44.4 (no result: eIF4E-4G inh, PERK inh) | PfM18AAP inh-2 inactive | CTSL1 counter inactive
CCN1CCC2(CC1)C(C#N)=C(N)Oc1c2sc2nc(C)cc(C)c12	PfM18AAP inh-1 33.3 | PfM18AAP inh-2 inactive | CTSL1 counter inactive
